This is a sample that favours compounds with a hit; in the whole collection about 2.1% have one here.
KLF5 inh = kruppel-like factor 5 inhibition; DLD-1 KLF5 promoter-luciferase reporter, luminescence; 0.23% of 290,000 active; inhibition, % at 5 µM;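 active means inhibition above a per-plate limit of that plate's mean compound inhibition plus 3 SD, cut at about 60% in these data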;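 further: 0% = DMSO wells and 100% = LY294002 at 200 µM; higher means less KLF5 promoter-driven luciferase light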
aSyn 5UTR inh = 5' untranslated region of α-synuclein, MLPCN primary screen | inhibition, % (tested at 7.5 µM) | 0.82% of 300,000 active | alpha-synuclein 5'UTR reporter, inhibitor activity; in the data active means inhibition above about 60%;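 further: H4 neuroglioblastoma cells stably carrying SNCA 5'UTR luciferase fusion; 0% = DMSO wells and 100% = positive control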
HIF activator = HIF pathway transcriptional activation | AID 1910 | U2OS HRE-luciferase reporter, luminescence; normalized: DMSO 0%, desferrioxamine 100% | activation, % at 7.5 µM (by protocol) | 0.32% of 300,000 active;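 active means mean activation of at least 10% of the iron chelator positive control signal, with at least half of replicates also reaching 10%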
Wee1 degr inh = inhibitors of human Wee1 degradation. 1.2% of 220,000 active. HeLa Luc-Wee1K328M stability, luciferase luminescence; 100% = proteasome inhibitor MG132 effect. reporter increase, % at 5 µM. P30291;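 active means activation above the mean of all tested compounds plus 3 SD, set per screening run, cut at about 8.8% in these data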;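 further: cells exposed to compound for 20 h before luminescence read; 0% = DMSO alone and 100% = MG132 at 30 µM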
Platelet DG rel = platelet dense granule release activity; human platelet-rich plasma, SFLLRN dense granule ATP release, luminescence; inhibition, %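 (compounds screened at 7.5 µM in platelet-rich plasma)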; 0.22% of 300,000 active; AID 1663;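 active means mean replicate score, as percent of positive control, at or above 50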
Starred values were filed as active, the others as inactive.

`COc1ccccc1/C=N/NC(=O)c1cc2c(OC)c(OC)ccc2[nH]1` gave KLF5 inh 57, aSyn 5UTR inh -61, HIF activator 3 and Platelet DG rel 4.
Screening CCCN1CCC(=NNc2ccc(S(=O)(=O)N(CC)CC)cc2[N+](=O)[O-])CC1 returned KLF5 inh -4, aSyn 5UTR inh 79*, HIF activator 0, Wee1 degr inh -5 and Platelet DG rel 25.
`Oc1ccccc1-c1cc(-c2ccccc2)no1` gave KLF5 inh -99, aSyn 5UTR inh -133, HIF activator 2, Wee1 degr inh -2 and Platelet DG rel 23.
C/C(=N\OC(=O)c1ccc(C)cc1)c1sc(C)nc1C was read as KLF5 inh -12, aSyn 5UTR inh 12, HIF activator 0, Wee1 degr inh 5 and Platelet DG rel 31.
Screening CC(C)[C@@H](N)C(=O)N/N=C/c1ccc2ncccc2c1 returned KLF5 inh -18, aSyn 5UTR inh -38, HIF activator 1, Wee1 degr inh 18* and Platelet DG rel -4.
C=C(C)CNC(=S)N/N=C/c1ccc([N+](=O)[O-])cc1 was read as KLF5 inh -33, aSyn 5UTR inh -22, HIF activator 1, Wee1 degr inh 1 and Platelet DG rel -1.
COc1ccc2nc3ccccc3nc2c1N was read as KLF5 inh -48, aSyn 5UTR inh -67, HIF activator 5, Wee1 degr inh 9.0* and Platelet DG rel -6.
Screening Cc1cccc(C(=O)N[C@H](C(=O)Nc2cccc(S(=O)(=O)N3CCCC3)c2)C(C)C)c1 returned KLF5 inh 6, aSyn 5UTR inh 8, HIF activator 0, Wee1 degr inh -3 and Platelet DG rel 1.
COc1cccc(CN2C(=O)C3(C(C#N)=C(N)OC4=C3C(=O)CCC4)c3ccccc32)c1 (centres undefined) was read as KLF5 inh -9, aSyn 5UTR inh 63*, HIF activator 0, Wee1 degr inh -3 and Platelet DG rel -39.
Cc1ccc(-n2nc3c(N4CCC(C(=O)NCCc5ccccc5C)CC4)nnc(C)c3c2C)cc1 was read as KLF5 inh -2, aSyn 5UTR inh 72*, HIF activator -1 and Platelet DG rel -7.
O=S(=O)(NCCN1CCOCC1)c1cc(Cl)ccc1Cl was read as KLF5 inh -29, aSyn 5UTR inh 7, HIF activator 1 and Platelet DG rel 3.
Screening C=CCn1c(SCc2c(C)noc2C)nc2sc3c(c2c1=O)CCCC3 returned KLF5 inh 13, aSyn 5UTR inh 30, HIF activator 0, Wee1 degr inh -2 and Platelet DG rel -2.
For Cc1ccc(-c2c(NCCc3ccccc3)c(=O)c2=O)cc1 the results were KLF5 inh -24, aSyn 5UTR inh -9, HIF activator 1 and Platelet DG rel 10.
Screening Cc1ccc(CN=C2Nc3ccccc3CS2)cc1 returned KLF5 inh -126, aSyn 5UTR inh -26, HIF activator 1, Wee1 degr inh -1 and Platelet DG rel 3.
Cc1ccccc1NC1=C/C(=N\S(=O)(=O)c2cccs2)c2ccccc2C1=O was read as KLF5 inh -20, aSyn 5UTR inh 114*, HIF activator -7, Wee1 degr inh -1 and Platelet DG rel -8.
For O=C(/C=C/c1ccco1)Nc1ccc(-c2nc3ccccc3[nH]2)cc1 the results were KLF5 inh -38, aSyn 5UTR inh 89*, HIF activator 3, Wee1 degr inh 0 and Platelet DG rel -1.
COc1ccccc1C(=O)NC(C)c1ccc(-n2ccnc2)cc1 (centres undefined) was read as KLF5 inh 3, aSyn 5UTR inh 17, HIF activator 0 and Platelet DG rel -6.
O=C(Nc1ccccc1C(=O)O)c1ccc(NC(=O)C2CC2)cc1 was read as KLF5 inh 15, aSyn 5UTR inh 38, HIF activator -1 and Platelet DG rel 3.
Screening O=C(/C=C/Nc1ccc(F)cc1Br)c1ccccc1 returned KLF5 inh -103, aSyn 5UTR inh 70*, HIF activator -2, Wee1 degr inh -1 and Platelet DG rel 52*.
Screening CC1=C([N+](=O)[O-])C(c2cccc(Br)c2)C2=C(N1)c1ccccc1C2=O (centres undefined) returned KLF5 inh 48, aSyn 5UTR inh 90*, HIF activator 2, Wee1 degr inh -3 and Platelet DG rel 4.
`O=C(O)CC(c1ccc(C(F)(F)F)cc1)N1Cc2ccccc2C1=O` (centres undefined) gave KLF5 inh -31, aSyn 5UTR inh 24, HIF activator 0 and Platelet DG rel -9.
`CCOc1ccc(/C=C2/SC(=S)N(C(C(=O)O)c3ccccc3)C2=O)cc1OCC` (centres undefined) gave KLF5 inh -19 and Wee1 degr inh 17*.
Screening C/C(CC(=O)Nc1ccc2c(c1)OCO2)=N\NC(=O)c1ccc(N)cc1 returned KLF5 inh -59, aSyn 5UTR inh -10, HIF activator 0, Wee1 degr inh 9.6* and Platelet DG rel 23.
For CC1CCc2c(C(=O)NCc3ccccn3)csc2C1 (centres undefined) the results were KLF5 inh -53, aSyn 5UTR inh -84, HIF activator 3, Wee1 degr inh 9.0* and Platelet DG rel -14.
`COc1cc(-c2onc3ccc(Br)cc23)cc(OC)c1OC` gave KLF5 inh -13, aSyn 5UTR inh 66*, HIF activator 0, Wee1 degr inh 0 and Platelet DG rel 2.
Screening CCc1nnc(NC(=O)c2ccc(S(=O)(=O)N(CC)Cc3ccccc3)cc2)o1 returned KLF5 inh 23, aSyn 5UTR inh 9, HIF activator -37, Wee1 degr inh -4 and Platelet DG rel -3.
Screening Cc1cc(C(=O)N/N=C/c2ccc(-c3cccc(Br)c3)o2)n[nH]1 returned KLF5 inh 8, aSyn 5UTR inh -10, HIF activator -1, Wee1 degr inh 10* and Platelet DG rel 3.
`CCOc1ccc(NC(=O)CCCc2cc(-c3ccc(OCC)cc3)on2)cc1` gave KLF5 inh -14, aSyn 5UTR inh 35, HIF activator 0, Wee1 degr inh -1 and Platelet DG rel -4.
`N#C/C(=C\c1ccc(OCc2ccc(C(=O)O)cc2)cc1)C(=O)NCc1ccccc1` gave KLF5 inh -34, aSyn 5UTR inh -37, HIF activator -1 and Platelet DG rel 7.
For O=C(COc1ccc(-c2nnco2)cc1)Nc1ccc(C(F)(F)F)cc1 the results were aSyn 5UTR inh -6, HIF activator 0 and Platelet DG rel 7.
Cc1ccc(C(=O)NN(C)c2nc3ccccc3nc2C(F)(F)F)cc1 was read as KLF5 inh 10, aSyn 5UTR inh 15, HIF activator 2, Wee1 degr inh 4 and Platelet DG rel 0.
COc1ccc(C(=O)Oc2c(CN3CCOCC3)cc(Cl)c3cccnc23)cc1 was read as KLF5 inh 9, aSyn 5UTR inh 54, HIF activator -6, Wee1 degr inh 0 and Platelet DG rel -7.
`CCOc1cccc(CN2CCN(CCc3ccccc3)C(CCO)C2)c1O` (centres undefined) gave KLF5 inh 3, aSyn 5UTR inh -13, HIF activator 0, Wee1 degr inh -3 and Platelet DG rel -3.
Screening O=C(CSc1nnc(NC(=O)Cc2ccccc2)s1)NCc1ccco1 returned KLF5 inh -39, aSyn 5UTR inh 9, HIF activator 0, Wee1 degr inh 3 and Platelet DG rel 8.

Source: PubChem (several laboratories)
